Measured values published in PubChem BioAssay (Tox21).
Records with an inconclusive call do not appear. Values without a mark were called inactive. Calls of active or inactive are those of the source. Calls follow the shape of the full dose curve.

What follows are molecules tested against Thyrotropin receptor (Homo sapiens) (UniProt P16473) (assay: qHTS assay to identify small molecule agonists of the thyroid stimulating hormone receptor (TSHR) signaling pathway (AID 1224843; also: nearly all actives have a fitted effect of over 45% in size)). Settings: TSHR-HEK293 cells, cAMP HTRF, agonist mode, 30 min; series mostly up to 92.4 µM; activation: at the top concentration.
Chain of Thyrotropin receptor (Homo sapiens) (P16473 whole entry, looked up): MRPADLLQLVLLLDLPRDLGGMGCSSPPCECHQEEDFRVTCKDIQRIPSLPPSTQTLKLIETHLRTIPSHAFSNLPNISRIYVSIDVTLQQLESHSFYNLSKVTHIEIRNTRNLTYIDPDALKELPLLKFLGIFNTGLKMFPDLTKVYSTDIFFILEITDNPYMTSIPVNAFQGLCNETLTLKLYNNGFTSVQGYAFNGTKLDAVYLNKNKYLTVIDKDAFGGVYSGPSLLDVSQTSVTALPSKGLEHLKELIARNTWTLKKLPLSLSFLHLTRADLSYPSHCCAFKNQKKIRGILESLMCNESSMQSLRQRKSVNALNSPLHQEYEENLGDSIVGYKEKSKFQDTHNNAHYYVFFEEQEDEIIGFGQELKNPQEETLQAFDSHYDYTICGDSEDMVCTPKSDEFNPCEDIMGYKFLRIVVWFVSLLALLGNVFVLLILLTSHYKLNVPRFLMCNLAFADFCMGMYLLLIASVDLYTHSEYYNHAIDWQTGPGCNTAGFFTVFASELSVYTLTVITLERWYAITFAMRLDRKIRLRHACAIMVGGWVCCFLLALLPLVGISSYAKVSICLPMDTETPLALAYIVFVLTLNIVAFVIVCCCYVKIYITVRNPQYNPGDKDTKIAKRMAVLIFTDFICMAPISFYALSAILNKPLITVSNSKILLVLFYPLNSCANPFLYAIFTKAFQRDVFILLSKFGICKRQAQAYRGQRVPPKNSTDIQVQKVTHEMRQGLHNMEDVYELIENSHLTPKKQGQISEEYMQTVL
From the text: National Center for Advancing Translational Sciences [NCATS]
NIH Chemical Genomics Center [NCGC]
U.S. Environmental Protection Agency [EPA]
National Institutes of Environmental Health Sciences [NIEHS]
National Toxicology Program [NTP]
U.S. Food and Drug Administration [FDA]
TSHR is the receptor for thyrotropin (thyroid stimulating hormone or TSH), a member of the glycoprotein hormone family. TSH is released by the anterior pituitary gland and is the main regulator of thyroid gland growth and development. Upon binding circulating thyrotropin, a G-protein signal cascade activates adenylyl cyclase and […] cAMP concentration is increased. cAMP is a key second messenger involved extensively in cellular signal transduction pathways associated with the majority of G-protein coupled receptors (GPCRs). The activation of these GPCRs by neurotransmitters, lipids, nucleotides, peptides and hormones results in the activation or the inhibition of plasma membrane-bound adenylate cyclase through heterotrimeric G-proteins. A cell-based TSHR assay was used to screen the Tox21 10K library for compounds that can modulate TSHR in agonist mode.
Tox21 Assay Protocol Summary:
TSHR-Hek293 cells were dispensed at 800 cells/4uL/well in 1536-well white plates using a Multidrop dispenser. […] The plates were incubated at room temperature for 30 min. 2.5 ul/well of cAMP-d2 and 2.5ul/well of anti-cAMP-cryptate was added respectively into the assay plates using a Flying Reagent Dispenser. After 1 hr incubation at room temperature, the fluorescence intensity in the plates was measured using an Envision plate reader. Each test compound was measured at 15 concentrations and in triplicates.
% is scaled to controls: 0 for no effect and ±100 for the full control effect; potency is read from the fitted curve at half-maximal effect.

| SMILES | activation | Potency |
| --- | --- | --- |
| CC[C@H]1OC(=O)[C@H](C)[C@@H](O[C@H]2C[C@@](C)(OC)[C@@H](O)[C@H](C)O2)[C@H](C)[C@@H](O[C@@H]2O[C@H](C)C[C@H](N(C)C)[C@H]2O)[C@](C)(O)C[C@@H](C)C(=O)[C@H](C)[C@@H](O)[C@]1(C)O | -5.81% [at 42.5 µM] |  |
| CCC1CCC(CCC(=O)O)C1 (stereo not given) | 1.55% |  |
| O=P(O)(O)Oc1ccccc1 | -3.3% |  |
| C=CC(=O)NC(C)C | -23.7% |  |
| Cc1cc(CCCOc2c(C)cc(-c3noc(C(F)(F)F)n3)cc2C)on1 | -13.6% [at 42.5 µM] |  |
| CC(=O)OCC1=C(C(=O)O)N2C(=O)[C@@H](NC(=O)CSc3ccncc3)[C@H]2SC1 | -0.496% [at 42.5 µM] |  |
| O=CNNC=O | -2.19% |  |
| O=C1[C@@H]2[C@H]3CC[C@H](C3)[C@@H]2C(=O)N1CCCCN1CCN(c2ncccn2)CC1 | 8.8% [at 42.5 µM] |  |
| Cc1cn([C@H]2C[C@H](F)[C@@H](CO)O2)c(=O)[nH]c1=O | -2.38% [at 42.5 µM] |  |
| c1ccc2sc(SSc3nc4ccccc4s3)nc2c1 | -4.06% [at 19 µM] |  |
| C[C@H](CS)C(=O)N1CCC[C@H]1C(=O)O | 20.1% [at 42.5 µM] |  |
| COC(C)(C)OC | -0.268% |  |
| CCN(CC)CCOc1ccccc1C(=O)CCc1ccccc1 | -1.26% [at 42.5 µM] |  |
| CC(=O)c1ccc[nH]1 | 1.68% |  |
| Cc1cc(CCC(=O)OCCOCCOCCOC(=O)CCc2cc(C)c(O)c(C(C)(C)C)c2)cc(C(C)(C)C)c1O |  | 15 µM (active) |
| CN1C(CSCC(F)(F)F)Nc2cc(Cl)c(S(N)(=O)=O)cc2S1(=O)=O (stereo not given) | -3.46% [at 42.5 µM] |  |
| CC(=O)Oc1cccc(O)c1 | -2.54% [at 42.5 µM] |  |
| CCO[Si](C)(CCCOCC1CO1)OCC (stereo not given) | 1.01% |  |
| COc1ccc(N)c([N+](=O)[O-])c1 | -10.6% |  |
| CC[C@@H](CO)NCCN[C@@H](CC)CO | 3.87% [at 42.5 µM] |  |

| SMILES | activation | Potency |
| --- | --- | --- |
| CCCCCCCCCCCCCCN(C)C | 2.75% [at 19 µM] |  |
| CCN(CC)CCOC(=O)C(c1ccccc1)c1ccccc1 | 18.7% [at 42.5 µM] |  |
| CC(C)N(C)C | 2.06% |  |
| CSCC[C@H](NC(=O)[C@H](Cc1c[nH]c2ccccc12)NC(=O)CCNC(=O)OC(C)(C)C)C(=O)N[C@@H](CC(=O)O)C(=O)N[C@@H](Cc1ccccc1)C(N)=O | 1.24% [at 42.5 µM] |  |
| C=C(C)C(=O)OCCC(F)(F)C(F)(F)C(F)(F)C(F)(F)C(F)(F)C(F)(F)F | -4.41% |  |
| CCOC(=O)c1ccc(NC(=O)CN2CCCCC2)cc1 | -0.641% [at 42.5 µM] |  |
| CC(=O)NCCO | 2.82% |  |
| CCCCCCC(O)CCOC(C)=O (stereo not given) | -3.73% [at 240 µM] |  |
| CCCCC(CC)COS(=O)(=O)O (stereo not given) | 1.62% |  |
| Nc1ccc(S(=O)(=O)NCc2ccccc2)cc1 | 5.02% [at 42.5 µM] |  |
| Cc1cccc(C)c1NC(=O)c1cc(S(N)(=O)=O)c(Cl)cc1O | 8.04% [at 42.5 µM] |  |
| CC/C=C\C/C=C\C/C=C\CCCCCCCC(=O)OCC | 8.94% |  |
| CC(C(=O)O)c1ccc(C(=O)c2cccs2)cc1 (stereo not given) | 7.94% [at 42.5 µM] |  |
| O=C(O)CNC(=O)c1ccccc1I | -7.36% [at 42.5 µM] |  |
| O[C@@H](CNC[C@H](O)[C@H]1CCc2cc(F)ccc2O1)[C@@H]1CCc2cc(F)ccc2O1 | 20.7% [at 42.5 µM] |  |
| O=C(c1ccccc1)c1ccc(O)cc1 | -5.58% |  |
| CC1=CC[C@@H]2C[C@H]1C2(C)C | 21.3% [at 19 µM] |  |
| O=C(O)c1cc(Cl)cc(Cl)c1O | -4.54% |  |
| CC1=C2[C@@H]([C@H](C)CC[C@H]2/C=C(\C)C(=O)O)[C@H](O)C1 | -1.85% |  |
| CC(C)OC(=O)c1ccccc1C(=O)OC(C)C | 0.0472% |  |
